Source: PubChem BioAssay (National Center for Advancing Translational Sciences (NCATS))
Hits are enriched below; roughly 8.3% of the tested compounds scored in any of these assays.
HCV inhibitor: qHTS Assay for Inhibitors of Hepatitis C Virus (HCV); Huh7.5.1 HCVcc-Cre infection, luciferase reporter, 44 h; Potency, µM (series often up to 41.8 µM), inactives show at the highest dose activity change, negative = inhibition, most hits filed as inhibitors; 3.4% of 340,000 active; further: potency means the concentration at half of the fitted maximal effect
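Cells (1,000/well) were plated 4 h before compound, then infected with HCVcc-Cre virus (~0.5 moi). After 44 h further culture, infection was read as luciferase luminescence following a 15 min substrate incubation at room temperature.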
HCMV antiviral: qHTS Assay for inhibitors of the human cytomegalovirus (HCMV); HFF cells, HCMV-luciferase reporter, 72 h; hits give low values; activity change, negative = inhibition, % at 57.5 µM; AID 1259415, 2018; 4.5% of 410,000 active; in the data active means activity change below about -60%; inconclusive means no clear call, values can overlap the other calls; inactive means above about -39%
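Inhibition of viral replication was scored as loss of reporter luminescence in HFFs infected with HCMV-luciferase (MOI 1 PFU/cell) for 72 h; compounds tested at 2 doses, normalized to buffer and Salinomycin controls.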
Marburg entry inh: qHTS for inhibitors of binding or entry into cells for Marburg Virus | Marburg virus pseudotyped entry inhibition, cell reporter | Potency, µM (doses to about 37.8 µM), without a hit: at the top dose activity change, negative = inhibition, most hits filed as inhibitors | 1.8% of 300,000 active | AID 540276, 2011; calls by dose curve; tested in HEK293 cells; further: potency means the concentration at half of the fitted maximal effect
FMDV inh: High Throughput Screening for Foot and Mouth Disease Virus Antivirals; FMDV antiviral cell-based qHTS; Potency, µM (series often up to 57.9 µM), inactives show at the top dose activity change, negative = inhibition, usual class: inhibitors; 1.2% of 410,000 active; AID 1159524, 2015; calls by dose curve; tested in HEK293T cells; further: read-out not given here; potency means the concentration at half of the fitted maximal effect; nearly all actives have a fitted effect of over 45% in size
Giardia FBPA inh: qHTS Assay for Inhibitors of Fructose-1,6-bisphosphate Aldolase from Giardia Lamblia | purified Giardia FBPA | 0.71% of 290,000 active | AID 2451, 2010 | A8B2U2 | Potency, µM (doses to about 59.6 µM), without a hit: at the top dose activity, negative = inhibition, actives largely listed as inhibitors; further: potency means the concentration at half of the fitted maximal effect; nearly all actives have a fitted effect of over 55% in size
Target sequence (A8B2U2 whole entry, looked up): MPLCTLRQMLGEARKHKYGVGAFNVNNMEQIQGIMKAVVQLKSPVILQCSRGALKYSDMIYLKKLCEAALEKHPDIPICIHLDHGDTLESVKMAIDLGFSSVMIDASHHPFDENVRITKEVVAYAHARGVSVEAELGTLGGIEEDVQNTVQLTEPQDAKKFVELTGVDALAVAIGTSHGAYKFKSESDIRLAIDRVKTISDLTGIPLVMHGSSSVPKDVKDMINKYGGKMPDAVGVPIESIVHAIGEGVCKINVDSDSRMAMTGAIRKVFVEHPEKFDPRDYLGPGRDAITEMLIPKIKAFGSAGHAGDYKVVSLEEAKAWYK
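Giardia FBPA (40 nM reagent) was preincubated 10 min at RT with compound (up to 57.5 uM final), then substrate plus GAPDH/TPI/NAD/arsenate coupling system with diaphorase/resazurin was added; resorufin fluorescence (525/598 nm) was read after 20 min.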
Lassa entry inh: qHTS for Inhibitors of binding or entry into cells for Lassa Virus. Lassa virus pseudotype entry inhibition, cell reporter. Potency, µM (series often up to 37.9 µM), without a hit: at the highest dose activity change, negative = inhibition, usual class: inhibitors. 1.2% of 300,000 active; calls by dose curve; tested in HEK293 cells; further: potency means the concentration at half of the fitted maximal effect; nearly all actives have a fitted effect of over 50% in size
Numbers without * were called inactive; u = inconclusive; x = not tested or not shown; [ ] = dose if it differs, or a comment. Unless noted, the call rests on the fitted dose curve; in most records, active means well fitted curve in the direction sought with a large enough effect; inconclusive means small, poorly fitted or top-dose-only effect, or another doubt; inactive means no such curve, though single readings can be large; an effect the other way counts as inactive or inconclusive. On the % scale 0 is the no-effect control and ±100 the full control effect.

SMILES	HCV inhibitor	HCMV antiviral	Marburg entry inh	FMDV inh	Giardia FBPA inh	Lassa entry inh
COC(=O)C1=CN(Cc2ccc(C)cc2)C=C(C(=O)OC)C1c1ccc(F)c(F)c1	u	x	u	-27%	1%	u
Nc1ncc(S(=O)(=O)N2CCN(c3ccccc3)CC2)cn1	x	-21	x	-1%	x	1%[46.1 µM]
CN(Cc1ccccc1)C(=O)c1cccc(NC(=O)Cc2cccc(NC(=O)C3CCN(C(=O)C4CC4)CC3)c2)c1	u	4	x	1%	x	x
Cn1nc(C(=O)NC2CCCCC2)c2c1-c1ccccc1S(=O)(=O)C2	6%	-85*	x	3%	x	x
OCCN1CCN(c2ncnc3ccc(Br)cc23)CC1	0%	-78*	x	-24%	-1%	x
Cc1oc(-c2ccccc2NC(=O)c2cccnc2)nc1CNC(=O)C1CCCCCN1C (centres undefined)	x	x	x	-22%	x	x
COc1ccc(NC(=O)c2cc(S(=O)(=O)N3CCCCCC3)cn2C)cc1Cl	x	-4	x	0%	x	-1%[46.1 µM]
O=C(Nc1ccc(CN2CCOCC2)cc1)c1ccc(Cl)cc1	1%	u	x	4%	-6%	x
COc1ccc(OCC2CN(C3CCCC3)S(=O)(=O)CCO2)cc1 (centres undefined)	x	-18	x	x	x	x
CC(=O)c1cccc(NC(=O)c2noc3c2CSc2ccccc2-3)c1	x	4	1%[46.1 µM]	42%	x	30%[46.1 µM]
C=CCn1c(COc2ccccc2F)nnc1SCC(=O)Nc1cc2oc3ccccc3c2cc1OC	7.1µM*	-15	u	-14%	8%	u
NC(=O)c1c(NC(=O)CN2CCN(S(=O)(=O)c3ccccc3)CC2)sc2c1CCC2	10µM*	-34	u	u	x	u
C[C@H](NC(=O)c1nc[nH]c1C(=O)NC(c1ccccc1)c1ccccc1)C(=O)OC(C)(C)C	u	40	x	-21%	u	x
COc1ccc(/C=C/C(=O)c2ccc([N+](=O)[O-])o2)cc1	18%	44	x	25µM*	x	x
O=S(=O)(Nc1cc(Sc2cccc3cccnc23)c(O)c2ccccc12)c1ccccc1	u	-100*	u	x	u	18µM*
O=C(COC(=O)C1(c2ccc(F)cc2)CCCC1)NCc1ccc2c(c1)OCO2	-7%	-60*	u	40µM*	-1%	-2%
CCC(=O)N1[C@H](C(=O)NC2CCCC2)[C@@H](CO)[C@@H]2Cn3c(cccc3=O)[C@@H]21	x	-6	x	x	x	x
CCN1CCN(Cc2ccc(NC(=O)c3cc(NC(=O)c4cncc(-c5cccs5)c4)cc(OC)c3)cc2C(F)(F)F)CC1	u	-102*	x	-21%	-14%	x
CNC(=O)c1[nH]cnc1C(=O)N[C@@H](CCCCNC(=O)OC(C)(C)C)C(=O)OC(C)(C)C	-13%	10	x	-19%	-15%	x
COc1ccc(C(C(=O)NCC2CCCO2)N(Cc2cccs2)C(=O)c2snc(C(N)=O)c2N)cc1 (centres undefined)	u	-101*	3.2µM*	-10%	9%	u
CCc1ccc(C2c3[nH]c4ccccc4c3CCN2C(=O)CNC(N)=O)cc1 (centres undefined)	29%	11	-18%	u	-11%	-23%
CCOC(=O)c1ccc(NC(=O)CSc2nc3c(cc2C#N)N2CCC3CC2)cc1	x	6	u	13µM*	x	-15%[46.1 µM]
CN(Cc1ccco1)c1ncncc1-c1ccccc1C(F)(F)F	x	x	x	-9%	0%	x
O=c1c2ccccc2nc(SCc2ccc(F)cc2Cl)n1CCCN1CCOCC1	10µM*	-39	x	-13%	-8%	x
CCN(CC(=O)Nc1c(F)cccc1F)C(=O)c1cc(-c2cccs2)nn1-c1ccccc1	14µM*	-33	1%	u	x	-11%[46.1 µM]
SMILES	HCV inhibitor	HCMV antiviral	Marburg entry inh	FMDV inh	Giardia FBPA inh	Lassa entry inh
COc1ccc(Nc2nc(NCc3ccco3)nc(N/N=C/c3ccc(O)cc3)n2)cc1	u	-61*	u	-9%	-2%	-3%
Cc1ccc2nc(CNC(=O)c3cc(NC(=O)c4ccccc4)cc4ncn(C5CCCC5)c34)cn2c1	x	x	x	-10%	x	x
O=C(CNC(=O)OCc1ccccc1)Nc1ccc(Br)cc1C(=O)c1ccccc1Cl	8.9µM*	-13	u	0%	3%	1%
O=c1ccn2c(n1)OC1CC2OC1COC(c1ccccc1)(c1ccccc1)c1ccccc1 (centres undefined)	x	-1	x	x	x	x
COc1cc2cc(CNc3ccccc3)c(=O)n(CC(=O)Nc3ccc(C)c(Cl)c3)c2cc1OC	x	61	x	32%	x	1%[46.1 µM]
Cc1cccc(NC(=O)C2CCN(S(=O)(=O)c3ccc4ccccc4c3)CC2)n1	u	-19	u	25µM*	x	u
CCCc1ccc(OCc2nc(-c3ccc(NC(=O)c4ccco4)cc3)no2)cc1	-12%	u	u	21%	0%	10µM*
Cc1oc(-c2ccccc2Cl)nc1CS(=O)(=O)CC(=O)NCc1ccc(F)cc1	x	-14	-13%[46.1 µM]	-19%	x	3%[46.1 µM]
CN1C2CC(OC(=O)C(CO)c3ccccc3)C[C@@H]1[C@H]1OC21 (some centres undefined)	x	x	x	-19%	2%	x
CNc1ccc(Br)cc(C(=O)/C=C/c2ccc(OC)cc2)c1=O	34%	3	-17%	16µM*	u	-15%
COc1ccc(NC(=O)c2ccc(CN3CCN(c4ccccc4)CC3)cc2)cc1OC	u	x	10µM*	-8%	4%	u
COc1ccc(-c2noc(C(C)NC(=O)c3ccco3)n2)cc1 (centres undefined)	x	-24	2%[46.1 µM]	-4%	x	24%[46.1 µM]
Cc1noc(C)c1C(=O)N1CCC[C@@]2(CCN(C(=O)Nc3ccccc3)C2)C1	x	x	x	0%	2%	x
CCOc1ccc(NC(=O)c2ccc3c(=O)n(-c4ccc(OC)cc4OC)c(=S)[nH]c3c2)cc1	x	-82*	x	x	29%	x
OCCN1CCN(Cc2ccc3c(c2)CN(Cc2cc4ccccc4o2)CCO3)CC1	x	x	x	4%	x	x
COc1ccccc1C1N(c2ccc(Cl)cc2)C(=O)C2CCCN21 (centres undefined)	-19%	-75*	4.6µM*	-15%	2%	u
